Results published in article PMC7819943, “Rice protein-binding microarrays: a tool to detect cis-acting elements near promoter regions in rice”.
Over roughly 39,000 sequences, “fluorescence intensity (a.u.)” has its median near 4,300; the highest 2% begin near 39,000. The entries come from a sample that favours the highest values as a whole.

Each sequence was assayed against T1, OsSMF1 (Oryza sativa, UniProt Q6ZLB0 1-436) (assay: protein-binding microarray (RPBM); PBS, 2% BSA, 51.3 ng/ul salmon testes DNA, 50 uM zinc acetate, 200 nM TF, 25 C, 1 h; high values mean tight binding). Conditions: protein: recombinant; tags: N-terminal polyhistidine and DsRed monomer fusion (pET32a); chain copies: 2; label: CyDye5-dUTP incorporated in the synthesized complementary strand; 3' TTTTT single-stranded linker to array surface; dsDNA, one strand shown.
T1 sequence: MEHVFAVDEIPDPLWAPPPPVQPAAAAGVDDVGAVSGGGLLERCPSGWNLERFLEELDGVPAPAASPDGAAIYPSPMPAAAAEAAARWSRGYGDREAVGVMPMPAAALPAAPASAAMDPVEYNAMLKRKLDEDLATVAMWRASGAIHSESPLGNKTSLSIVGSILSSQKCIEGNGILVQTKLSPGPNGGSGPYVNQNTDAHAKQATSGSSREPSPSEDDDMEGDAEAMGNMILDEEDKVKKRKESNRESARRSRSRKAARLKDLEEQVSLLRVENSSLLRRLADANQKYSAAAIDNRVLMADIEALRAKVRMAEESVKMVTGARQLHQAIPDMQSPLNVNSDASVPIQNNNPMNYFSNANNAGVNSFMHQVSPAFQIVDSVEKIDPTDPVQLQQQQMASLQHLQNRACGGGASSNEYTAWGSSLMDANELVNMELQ
Summary of the method: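 Per-feature fluorescence intensity (arbitrary units), read on an Axon 4000B scanner, is the binding signal. Transcription factors carrying an N-terminal polyhistidine tag and DsRed fusion were expressed in E. coli BL21-CodonPlus and purified on Ni–NTA. A custom Agilent array, made double-stranded by primer extension with Cy5-dUTP and blocked with 2% BSA, was incubated with 200 nM protein in PBS, 2% BSA, salmon testes DNA and 50 µM zinc acetate at 25 °C for 1 h and then washed.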

Sequence	binding signal
AGTTGAGCTCCTTGTCATTGATGAAGCTGCTGCTATTCCACGGAGTCACCTAGTGCAG	3740 fluorescence intensity (a.u.)
TTTCAATTATTTAGGTATTAACATTAACTACTTTACTAACCGGAGTCACCTAGTGCAG	14800 fluorescence intensity (a.u.)
TGGGTCCCACGCAATAGTGGACCTGATGAATTGCAGGATTCGGAGTCACCTAGTGCAG	41100 fluorescence intensity (a.u.)
CGCCTCCGTGGACCCGGTCCACGGGGAGATTACACCTTCACGGAGTCACCTAGTGCAG	57600 fluorescence intensity (a.u.)
CGACATTAAAGATTATGAATATTATGGGCAAATATAGGTCCGGAGTCACCTAGTGCAG	57600 fluorescence intensity (a.u.)
CCAGATATCTTTTACTAAAGGATGGAAATGAGGCGTAATTCGGAGTCACCTAGTGCAG	29100 fluorescence intensity (a.u.)
CGCTTCTCTCCCTGAGCTCGGCCTCGTGTCACTGACGTCGCGGAGTCACCTAGTGCAG	4390 fluorescence intensity (a.u.)
TGATTGCAACAGGTGGGCTGGTTTTGCGTCATTTGACCAGCGGAGTCACCTAGTGCAG	51900 fluorescence intensity (a.u.)
TAAAGAAAGAAAAGACATTAATAAAGCAGCAAAGAAAAGACGGAGTCACCTAGTGCAG	46000 fluorescence intensity (a.u.)
ATTGAAAAGTTTGGTTCAAATTAAAATTTTAGTAACAAAACGGAGTCACCTAGTGCAG	24300 fluorescence intensity (a.u.)
AGTGCTAGTCATCACTGTATTAGATTTAGGAATCTCTTCTCGGAGTCACCTAGTGCAG	3600 fluorescence intensity (a.u.)
ACAGATACAATGAGCGAGCGTTTGGTGTAATATGTGACAGCGGAGTCACCTAGTGCAG	43600 fluorescence intensity (a.u.)
TATGATTTTAAATTCGTCATACTCTAGTTAGCCTAGAAAACGGAGTCACCTAGTGCAG	3430 fluorescence intensity (a.u.)
TTTCCCTGATAATAATAACCGACACGCGTAAGCTCTTGAACGGAGTCACCTAGTGCAG	3360 fluorescence intensity (a.u.)
CGGCGTGGCCGCTGCGTCACGGGCGACTGCGCCAGCGTGCCGGAGTCACCTAGTGCAG	5890 fluorescence intensity (a.u.)
GACAACCGAACACGTCGAGCCAGCGAATGATGAAACCCCACGGAGTCACCTAGTGCAG	31800 fluorescence intensity (a.u.)
TCGTGCTACAGATCTATAGCACACTACTCTTCTCTCTCTTCGGAGTCACCTAGTGCAG	3370 fluorescence intensity (a.u.)
CTATCCGTCCAAATTAGGCTATCTCTAAAGATTAACTAACCGGAGTCACCTAGTGCAG	41000 fluorescence intensity (a.u.)
CTCGGCTGTTGCGCCTTCGTTTTGCACCGAGGCTGTGCTACGGAGTCACCTAGTGCAG	55500 fluorescence intensity (a.u.)
CTGACGAGCAGAACATTAGCTATCCTATCCAGAATAGTTTCGGAGTCACCTAGTGCAG	47400 fluorescence intensity (a.u.)
GAGATCGAACATCGATGCAGCCCCGCGTCAGGTGCCAAGTCGGAGTCACCTAGTGCAG	3510 fluorescence intensity (a.u.)
TCTGCCGCCGGCCGCGGCGAGGGATGGCATTGGCGTGGCGCGGAGTCACCTAGTGCAG	3550 fluorescence intensity (a.u.)
TTCCCAAAAGGAGGCCCAATGAGAACTTGTATAGTCCTATCGGAGTCACCTAGTGCAG	19500 fluorescence intensity (a.u.)
AAACTTTATGTATAGAAATAATATATATATATATATATATCGGAGTCACCTAGTGCAG	29000 fluorescence intensity (a.u.)
AGATTAGTTTTCCCATATATTTCTTGTCAGTCGTCGTCATCGGAGTCACCTAGTGCAG	3760 fluorescence intensity (a.u.)
CCATCGAATCCGGTTCGCGCGCAAGCAAAATCAGCAGCGTCGGAGTCACCTAGTGCAG	3830 fluorescence intensity (a.u.)
TGATGGCGGCTTTAGGTGACATGCAGCATTAAGTGGCATGCGGAGTCACCTAGTGCAG	4460 fluorescence intensity (a.u.)

Sequence	binding signal
CGTCCACCGCGCCGCCGCCGCCCTCCGTCACGCGCGCGCTCGGAGTCACCTAGTGCAG	3270 fluorescence intensity (a.u.)
CTATAAACTTAGTTAAACTAAAGCTGCTATTTAACTTTGACGGAGTCACCTAGTGCAG	3280 fluorescence intensity (a.u.)
ATAAGGGCCAGCATGTACGTGACAGTGCCATTCGGGCCCACGGAGTCACCTAGTGCAG	4850 fluorescence intensity (a.u.)
GGGCCCAGCAGGTTCCTAGTAGACTTCGTCGTAGTGGGACCGGAGTCACCTAGTGCAG	8310 fluorescence intensity (a.u.)
CATTATACATGTGTCATGTGTATTCGACTTCTGTGCTGCCCGGAGTCACCTAGTGCAG	4750 fluorescence intensity (a.u.)
GTGCATAAATTTATTAAAATAGAAAATTAATGCAGTGCCACGGAGTCACCTAGTGCAG	4660 fluorescence intensity (a.u.)
AGAAGGTTGGAATTTAGTAAGTTGCAGTTACAAATTCAAGCGGAGTCACCTAGTGCAG	53200 fluorescence intensity (a.u.)
TTCGAGCAACTCTACCTGGATCCAGACCAACCCCAGTAGACGGAGTCACCTAGTGCAG	50400 fluorescence intensity (a.u.)
CTCTCTCTCTCTCTCTCTCTCTCTCTTGCCATTTAAAAGACGGAGTCACCTAGTGCAG	4760 fluorescence intensity (a.u.)
ATCTTTAGTCCCGGATTGGTAGTTCCGGTTTGAAAACCGGCGGAGTCACCTAGTGCAG	3760 fluorescence intensity (a.u.)
CGCCCGAGAGCGAACGGCCGTCTGCCACGTCACTTTCGCCCGGAGTCACCTAGTGCAG	29100 fluorescence intensity (a.u.)
CTAGCTACTTCTATCCTCCACCTCCTAAATGATCGATTTGCGGAGTCACCTAGTGCAG	3740 fluorescence intensity (a.u.)
GGCTCCGTCTTATCCTAACAACGCCAAGGGGCCACGTATGCGGAGTCACCTAGTGCAG	7210 fluorescence intensity (a.u.)
CTCATGTTGTTTGACGGTTTGACTCTCCTAGTTTATCATCCGGAGTCACCTAGTGCAG	3370 fluorescence intensity (a.u.)
TTCTTTTCCCATGGCCTCTGACTATGACATTATTTAAACACGGAGTCACCTAGTGCAG	3440 fluorescence intensity (a.u.)
CCGGATATGTTCTCGTAGTTTATATACGTTCATGATGACACGGAGTCACCTAGTGCAG	3450 fluorescence intensity (a.u.)
TCTTCATGTAGTCAGCATACATCTGTCACAGCCACAGACACGGAGTCACCTAGTGCAG	4480 fluorescence intensity (a.u.)
TTTGAAAATAATACTCCCTCCGTTTCATAATATAAGTGATCGGAGTCACCTAGTGCAG	3260 fluorescence intensity (a.u.)
ACTTAATAAAATCAAACGTCACAGTTCCGTACTTTTCAGTCGGAGTCACCTAGTGCAG	35900 fluorescence intensity (a.u.)
ACCTTCAAATGCAATTTTACAATGGATTTACCTCAAGCTACGGAGTCACCTAGTGCAG	19200 fluorescence intensity (a.u.)
AACCCTAAGACTAGAGGCGGGCTGGAGCGTGGAGGCGGGACGGAGTCACCTAGTGCAG	3240 fluorescence intensity (a.u.)
AAATGTTATGAGTACGATGACACATTAAAACACAGTCATTCGGAGTCACCTAGTGCAG	4650 fluorescence intensity (a.u.)
ATATTCATATGACATGACACGTAAATGTCACGTAGGATATCGGAGTCACCTAGTGCAG	3700 fluorescence intensity (a.u.)
ACATTCTAGCCATTCATTCTTCACACCTCATTTAATCCTACGGAGTCACCTAGTGCAG	3280 fluorescence intensity (a.u.)
CGTCCGGCGTCGGCGTGGACGGGTCGGCGCGGCGCCCCACCGGAGTCACCTAGTGCAG	3650 fluorescence intensity (a.u.)
GTCCGATCGGACGCACCACGCATCCTAGCCGTCCACGCCACGGAGTCACCTAGTGCAG	3180 fluorescence intensity (a.u.)
AGCTTGTGTACCCAGGAGATCTACATACTTCGCTACGTCACGGAGTCACCTAGTGCAG	4570 fluorescence intensity (a.u.)
